Screening data: PubChem BioAssay, several laboratories
A selection: hits, their analogues and other compounds. The true share with any hit is near 3.1%.
Peg3 prom inh – Peg3 promoter-driven luciferase inhibitors, primary screen, cell-based, HeLa, luciferase luminescence; AID 588405, 2011; HeLa PEG-Prom luciferase reporter, overnight; inhibition, % at 20 µM; 360,000 tested, 1.7% active;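 active = inhibition of at least 50% at 20 µM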
HIF-2a inh – HIF-2a reporter inhibitors, primary screen, luminescence, 786-0 RCC cells; inhibition, % at 18.8 µM; AID 624352, 2012; 786-0 RCC cells HIF-2a reporter, luciferase luminescence, overnight; 360,000 tested, 0.72% active;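 active = inhibition of the luminescence signal of 40% or more relative to plate controls, in a single-dose primary screen at 18.75 µM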
MITF TRPM1 inh – inhibitors of MITF-dependent TRPM1 promoter reporter, primary screen, cell-based, SK-MEL-5, single point, luciferase; inhibition, % at 12.5 µM; AID 488899, 2010; SK-MEL-5 TRPM1 promoter luciferase, 24 h; 330,000 tested, 0.83% active;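 active = mean inhibition across replicates of 60% or more, whatever share of single replicates reaches that level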
ABHD5-PLIN5 inh – ABHD5-PLIN5 interaction inhibitors, primary screen, cell lysate, split luciferase complementation, luminescence | Perilipin-5 (Homo sapiens) + 1-acylglycerol-3-phosphate O-acyltransferase ABHD5 (Homo … | Split G. princeps luciferase complementation, 4 h | inhibition, % at 4 µM | 360,000 tested, 0.78% active;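 active = inhibition above the mean inhibition across every tested compound plus 3 SD, cut at about 22% in these data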;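 note: 0% = DMSO only wells and the 100% control is not disclosed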
CF NFkB inh – inhibitors of PAF-induced NF-kB signaling, primary screen, cell-based, GFP fluorescence, uHTS; KKLEB NF-kB-GFP reporter, GFP fluorescence overnight; AID 588850, 2011; 360,000 tested, 0.86% active; inhibition, % at 5 µM;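 active = at least 50% inhibition at 5 µM, scaled per plate between neutral and stimulator controls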;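 note: PAF is a Pseudomonas aeruginosa culture filtrate used as stimulus; plate controls were PAF-stimulated DMSO wells for no effect and unstimulated DMSO wells for full effect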
KKLEB cytotox – cytotoxicity in KKLEB CF airway cells, primary screen, cytotoxicity control for CF NF-kB inhibitor project, cell-based, uHTS, fluorescence assay plates. 360,000 tested, 0.36% active. KKLEB CF airway cells viability, ATPlite luminescence, overnight; active compounds read low; cells stimulated with P. aeruginosa culture filtrate. activity change (cytotoxicity), % at 5 µM;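 active = corrected activity change at or below -50% at 5 µM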
CF NFkB conf – inhibitors of PAF-induced NF-kB signaling, retest, confirmation, cell-based, GFP fluorescence, single concentration | shares compounds with CF NFkB inh | KKLEB CF airway cells, overnight | inhibition, % at 5 µM | 1,300 tested, 64% active; in the data active = inhibition above about 40%;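 note: stimulus PAF is a Pseudomonas aeruginosa filtrate and not platelet activating factor; plate controls were DMSO wells with stimulus for no effect and unstimulated DMSO wells for full effect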
* hit, by the source's call; x = no result given.

SMILES | Peg3 prom inh | HIF-2a inh | MITF TRPM1 inh | ABHD5-PLIN5 inh | CF NFkB inh | KKLEB cytotox | CF NFkB conf
S=c1[nH]nc(-c2ccncc2)n1/N=C/C(Cl)=C\c1ccccc1 | -83.2 | -133.7 | -69.2 | 18.5 | 73.2* | -12.6 | 78.3*
Cc1ccc(C(=O)N/N=C/c2cccnc2)cc1Cl | -39.6 | -69.7 | x | -0.5 | -29.6 | 3.0 | x
O=c1[nH]nc(Sc2ncnc3sccc23)n1CCc1ccccc1 | 44.1 | 28.9 | 23.3 | 2.5 | 53.6* | -20.8 | 45.0*
COc1ccc([C@@H]2[C@@H]3C(=O)N(C(C)(C)C)C(=O)[C@@H]3[C@]3(C)C(=O)N(c4ccc(C(F)(F)F)cc4)C(=O)N23)cc1 | -47.4 | -54.3 | -4.4 | 3.8 | -20.4 | 5.6 | x
Cc1cc(C)c(NC(=O)c2cc(C(=O)O)ccc2C(=O)O)c([N+](=O)[O-])c1 | 12.6 | 13.7 | 2.7 | 2.1 | -1.6 | 1.1 | x
COc1ccc(N(Cc2cc(=O)[nH]c3ccccc23)C(=O)CCl)cc1 | 80.3* | 1.5 | 85.3* | -3.2 | 74.7* | -32.8 | 70.6*
CCCCc1ccc(NC(=S)Nc2ccc(Nc3ccc(OC)cc3)cc2)cc1 | 7.0 | -25.1 | 0.4 | -6.5 | 52.2* | -18.9 | 0.1
C[C@@]12CCC=C[C@H]1[C@H](c1ccc(C(F)(F)F)cc1)N(Cc1ccccc1)C2=O | 18.8 | 20.2 | 5.0 | -5.3 | 57.6* | -13.7 | 38.8
Fc1ccccc1-c1csc(=Nc2cccnc2)n1CCCn1ccnc1 | -67.3 | -33.1 | -10.4 | 2.5 | 65.9* | -13.3 | 70.8*
COC(=O)[C@H](C)NC(=O)Nc1ccc(S(N)(=O)=O)cc1 | -7.7 | 12.6 | 5.6 | -6.8 | 1.6 | 2.4 | x
C=C(C)[C@@H]1CCC2(C(=O)O)CC[C@]3(C)[C@H](CC[C@@H]4[C@@]5(C)CCC(=O)C(C)(C)[C@@H]5CC[C@]43C)[C@@H]12 (stereo not given in full) | 8.1 | 8.3 | 9.9 | 2.0 | 63.0* | -17.0 | 63.6*
C[C@H]1CN([C@@H](C)CO)C(=O)Cc2cc(NC(=O)CCC(F)(F)F)ccc2O[C@H]1CN(C)S(=O)(=O)c1ccc(Cl)cc1 | 1.1 | 14.6 | 29.8 | 1.9 | 19.1 | -23.1 | x
COc1cc2c(cc1NC(=O)CN1CCN(S(=O)(=O)c3ccccc3F)CC1)oc1ccccc12 | 29.6 | 9.6 | 0.1 | -3.2 | 55.1* | -40.2 | 41.4*
Cc1ccc(-c2n[nH]c(=S)n2/N=C/c2ccncc2)cc1 | -6.0 | 16.6 | -1.0 | 3.1 | 55.5* | -17.0 | 85.1*
CCOc1ccc(CCNS(=O)(=O)c2c(C)nc3sccn3c2=O)cc1OCC | -2.1 | 0.7 | x | 2.6 | -2.8 | 0.3 | x
NC(c1ccccc1)c1csc(NC(=O)Nc2cccc(Cl)c2)n1 (stereo not given) | 107.9* | -27.8 | x | 2.6 | 58.7* | -0.6 | 59.3*
Nc1cccc2cc(-c3ccccc3)oc12 | -324.7 | -218.6 | -103.9 | -1.1 | -9.8 | -3.7 | x
CC[C@@]1(c2cccc(C)c2)C(=O)N(C(=O)OC)N1C(=O)OC | 17.3 | 18.8 | 46.3 | 3.5 | 54.1* | -24.9 | 22.3
O=S(=O)(Nc1nc2ccccc2nc1N1CCN(c2ccccc2F)CC1)c1ccc(Cl)cc1 | 49.0 | -2.8 | 8.1 | 0.4 | 60.8* | -46.6 | 66.2*
COc1ccc(-c2[nH]n(-c3ccc([N+](=O)[O-])cc3)c(=O)c2C=NCc2ccccc2)cc1 | 24.4 | 20.4 | 6.6 | 4.7 | 50.5* | -27.7 | 23.1
Cc1ccccc1-n1nnnc1SCC(N)=O | 12.3 | 9.5 | 5.2 | 6.8 | -8.0 | 8.6 | x
CCn1c(N)c(C(=O)COC(=O)CCc2nc3ccccc3c(=O)[nH]2)c(=O)[nH]c1=O | -6.1 | 1.8 | 5.9 | 5.6 | 4.0 | -3.5 | x
